From PubChem BioAssay (NCI) come the findings set out here.

About 83,000 compounds went through this panel and 20% of them were active in at least one assay; those are over-represented in the sample as a whole.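 For each line, cells grew in 96-well plates with the test compound present at a single concentration for 48 hours.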 Values without a mark were called inactive. Activity calls are given as the source filed them. How the source made its calls: active means growth percent below 10; inactive means the rest.

Test systems include NCI-H23 lung; NCI-H460 lung; 786-0 renal; DU-145 prostate; MDA-MB-231 breast; SF-268 CNS; SF-539 CNS; M14 melanoma; SNB-75 CNS; PC-3 prostate; UACC-62 melanoma; SK-MEL-28 melanoma; ACHN renal; OVCAR-5 ovarian; OVCAR-3 ovarian; NCI/ADR-RES ovarian; SW-620 colon; MCF7 breast; HCT-116 colon; KM12 colon.
Common to all, as to assay: NCI-60 one-dose screen, 48 h (100 = growth as untreated, 0 = no growth, -100 = all killed)
Conditions in all cases: 10 µM unless noted

As for `Cc1cc(N(CCCl)CCCl)ccc1C=Nc1ccc2ccccc2c1`, the growth in the assay with NCI-H23 lung is 60.8%; in the assay on NCI-H460 lung, 26%; in the assay on 786-0 renal, 75.5%; in the assay on DU-145 prostate, 71.5%; with MDA-MB-231 breast it was 92%; with SF-268 CNS, 72.3%. In addition, the growth was 69% in the assay with SF-539 CNS; 88% in the assay on M14 melanoma; 72% in the assay on SNB-75 CNS; 77.2% in the assay on PC-3 prostate; 28.4% in the assay on UACC-62 melanoma; 102% with SK-MEL-28 melanoma. In addition, the growth was 57% with ACHN renal; 24.4% with OVCAR-5 ovarian; 85.7% in the assay on OVCAR-3 ovarian; 71.2% with NCI/ADR-RES ovarian; 84.9% with SW-620 colon; 40% in the assay with MCF7 breast. Moreover, the values for the growth in the assay with HCT-116 colon and in the assay on KM12 colon were 79.9% and 87.6%, respectively.
In the case of `N#[N+]c1cnc([O-])[nH]c1=O`, the growth is 26.9% with NCI-H23 lung; 107% with NCI-H460 lung; 93.9% in the assay on 786-0 renal; 99.9% with DU-145 prostate; 95.5% in the assay with MDA-MB-231 breast; 97.5% in the assay with SF-268 CNS. In addition, the growth in the assay on SF-539 CNS was 97.5%; with M14 melanoma, 108%; in the assay with SNB-75 CNS, 74.7%; in the assay on PC-3 prostate, 92.7%; with UACC-62 melanoma, 85.6%; with SK-MEL-28 melanoma, 104%. Further, the growth in the assay on ACHN renal is 94.4%; in the assay on OVCAR-5 ovarian it was 83.9%; with NCI/ADR-RES ovarian, -8.91% (active); with SW-620 colon, 89%; with MCF7 breast it was 100%; with HCT-116 colon it was 108%. Besides, the growth in the assay with KM12 colon was 100%.
For the molecule `C#CC1(O)CCC2(C)C(CCC3C4CCC(=O)C4(C)CCC32)C1` (configuration not stated), the growth was 97.3% with NCI-H23 lung; 102% in the assay with NCI-H460 lung; 97.4% with 786-0 renal; 109% in the assay on DU-145 prostate; 101% in the assay on MDA-MB-231 breast; 97.9% with SF-268 CNS. The growth was 97.2% in the assay on SF-539 CNS; 102% with M14 melanoma; 84.4% with SNB-75 CNS; 90.9% in the assay with PC-3 prostate; 88.7% in the assay on UACC-62 melanoma; 105% in the assay on SK-MEL-28 melanoma. The growth is 97.8% in the assay on ACHN renal; 99.8% with OVCAR-5 ovarian; 109% with OVCAR-3 ovarian; 96.4% in the assay on NCI/ADR-RES ovarian; 103% in the assay on SW-620 colon; 104% with MCF7 breast. Further, the growth was 92.3% in the assay with HCT-116 colon and 102% in the assay with KM12 colon.
Consider `C[CH2][Pb]([CH2]C)([CH2]C)[O]C(=O)c1ccc(N)cc1`, for which the growth with NCI-H23 lung is 51.2%; in the assay on NCI-H460 lung, 69.5%; in the assay with 786-0 renal, 80.2%; in the assay on DU-145 prostate, 68%; in the assay with MDA-MB-231 breast, 88.7%; with SF-268 CNS, 72.9%. The growth in the assay with SF-539 CNS was 87.4%; in the assay on M14 melanoma it was 60%; in the assay with SNB-75 CNS it was 47.2%; in the assay on PC-3 prostate, 57.5%; in the assay with UACC-62 melanoma, 73.4%; with SK-MEL-28 melanoma, 58.8%. The growth is 70.7% in the assay on ACHN renal; 85.1% with OVCAR-5 ovarian; 57.5% with OVCAR-3 ovarian; 59.7% with NCI/ADR-RES ovarian; 28.7% in the assay on SW-620 colon; 56.1% in the assay with MCF7 breast. In addition, the growth in the assay with HCT-116 colon is 57.7%; in the assay with KM12 colon it was 59.4%.
Turning to `Nc1c(Br)cc([N+](=O)[O-])cc1[N+](=O)[O-]`, the growth in the assay with NCI-H23 lung was 98.4%; in the assay on NCI-H460 lung, 103%; in the assay with 786-0 renal, 105%; in the assay on DU-145 prostate it was 101%; in the assay on MDA-MB-231 breast, 105%; with SF-268 CNS, 97.7%. Further, the growth in the assay with SF-539 CNS was 110%; in the assay on M14 melanoma it was 113%; in the assay with SNB-75 CNS, 99.2%; in the assay with PC-3 prostate, 102%; with UACC-62 melanoma, 101%; in the assay with SK-MEL-28 melanoma, 116%. Moreover, the growth with ACHN renal was 125%; in the assay on OVCAR-5 ovarian, 106%; in the assay on OVCAR-3 ovarian it was 108%; in the assay on NCI/ADR-RES ovarian, 105%; in the assay with SW-620 colon, 103%; with MCF7 breast, 103%. Moreover, the figures for the growth in the assay with HCT-116 colon and in the assay with KM12 colon were 108% and 105%, respectively.
For `NC(=O)C(Br)CBr` (configuration not stated), the growth with NCI-H23 lung was 24.1%; in the assay with NCI-H460 lung it was 4.13% (active); in the assay with DU-145 prostate it was -28.2% (active); in the assay with MDA-MB-231 breast it was 14.3%; in the assay on SF-268 CNS, -23.1% (active); in the assay with SF-539 CNS it was 39.2%. The growth is -88.3% (active) in the assay with M14 melanoma; 103% with SNB-75 CNS; 13.9% in the assay on PC-3 prostate; 19.9% in the assay with UACC-62 melanoma; -28% (active) in the assay on SK-MEL-28 melanoma; -76.2% (active) with ACHN renal. The growth in the assay on OVCAR-5 ovarian is 10.9%; with OVCAR-3 ovarian, -85.1% (active); in the assay with NCI/ADR-RES ovarian it was 15.3%; in the assay on SW-620 colon, -59.3% (active); with MCF7 breast, 2.57% (active); in the assay with HCT-116 colon it was -92.7% (active). Also, the growth with KM12 colon was 71.4%.
With `O=S(=O)(F)c1ncnc2nc[nH]c12`, the growth in the assay with NCI-H23 lung was 95.5%; with NCI-H460 lung, 103%; in the assay on 786-0 renal it was 97.6%; in the assay on MDA-MB-231 breast, 93.9%; in the assay with SF-268 CNS, 70%; with SF-539 CNS it was 88.1%. Further, the growth was 100% in the assay with M14 melanoma; 87.3% with SNB-75 CNS; 93.7% with PC-3 prostate; 89.8% with UACC-62 melanoma; 97% in the assay with SK-MEL-28 melanoma; 98.1% in the assay with ACHN renal. Also, the growth is 90.7% with OVCAR-5 ovarian; 60.7% in the assay with OVCAR-3 ovarian; 93.8% in the assay on NCI/ADR-RES ovarian; 95.4% in the assay with SW-620 colon; 84.1% with MCF7 breast; 100% in the assay with HCT-116 colon. The growth in the assay with KM12 colon was 81.8%.
For `O=C(O)c1nn(Cc2ccc(Cl)cc2)c2ccccc12`, the growth is 105% with NCI-H23 lung; 105% with NCI-H460 lung; 108% in the assay on 786-0 renal; 120% with DU-145 prostate; 107% in the assay with MDA-MB-231 breast; 109% in the assay on SF-268 CNS. Also, the growth is 102% in the assay on SF-539 CNS; 107% in the assay on M14 melanoma; 95.9% in the assay on SNB-75 CNS; 98.7% with PC-3 prostate; 102% with UACC-62 melanoma; 119% in the assay on SK-MEL-28 melanoma. The growth in the assay on ACHN renal is 117%; in the assay with OVCAR-5 ovarian, 108%; with OVCAR-3 ovarian it was 132%; in the assay with NCI/ADR-RES ovarian, 112%; with SW-620 colon, 105%; in the assay on MCF7 breast, 99.7%. In addition, the growth in the assay on HCT-116 colon is 103%; with KM12 colon, 109%.
